# Measured values: the OligoGym collection
# Biological target: TMEM18
# Assay: pooled miR-30 sensor sort-seq; sequence = guide strand
# Conditions: shRNA
# Also: reference of the scale not given here.
row,Sequence,sensor-assay potency score (higher = more potent)
1,ATAATCTCCAGTTCATCGCAGC,-0.328
2,TATTTCGAAAATAATCTCCAGT,-0.177
3,ATAACCACAATGATCATGGCAT,0.502
4,ATCTGTAGTCTGTAGCTTCGGG,-0.359
5,TAGTCTGTAGCTTCGGGAGGAC,-0.482
6,TAGACTAAGATGACTAGACACA,-0.939
7,TATTTAAATAAAACAACGGTTT,-1.16
8,TATATTTATAATTAGTACTAGT,-0.393
9,TAGCTTCGGGAGGACAAGCAGG,-1.33
10,TATAGAAATGAACATCCCCCTG,-1.12
11,TCTGTAGTCTGTAGCTTCGGGA,-0.977
12,TTTCAAACCATGAGTCAGCTGG,0.141

# Biological target: TMEM200C
# Assay: as above
# Conditions: shRNA
row,Sequence,sensor-assay potency score (higher = more potent)
1,TTGACCAGCTACTGCGTCCAAG,-1.14
2,TTTTGGTCTTCTTGTCCCGGTT,-1.07
3,TTGTAAACTGCCTCTGCACCGG,-0.336
4,TTCTTGTCCCGGTTCTCGTGGA,-0.413
5,ATTTTGGTCTTCTTGTCCCGGT,-0.495
6,TCCAGTTCTTCTTCTACCCCTA,-0.433
7,TTTCACCACCACCACGTCGTTC,-1.27
8,TTGGCTTTCCGCTTGCGCTTGG,0.0739
9,TTTGCTGCCACTGCTACTGCTG,-0.287
10,TTGCGCTTGGGTATCTGGCTTG,-0.405
11,AATCATGATGAGTTTCTCCTTG,-0.235
12,TTGAGCTTGTCAGAGTGCAGGT,0.387
